About 8,800 targets were measured; listed, in parts, are those with a hit and a random draw of the rest. About 0.5% of all pairs of compound and target were hits.
Experiments:
Assay in all cases: log2 fold change, soluble protein after heating vs DMSO (PISA); higher = thermal stabilisation; K562 lysate, 10 uM; active = over 0.2 and 3.5 SD of the protein, either way, in both replicates (recomputed)
[1] = compound: C1=CC=C(C=C1)[C@H](COC2=CC3=C(C=C2)NC(=O)N3)NC(=O)C4=CC=CN(C4=O)CC5=CC(=C(C=C5)F)F
Outline: (§1)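 Thermal stability, expressed as log-two fold change relative to solvent controls, is given from duplicates. Crude K562 extract in PBS pH 7.4 with 1 mM MgCl2, at 1 mg/mL protein, was treated with 10 μM compound for 30 min and heated in aliquots for 3 min across 48°C-58°C. After pooling, adjustment to 0.5% NP-40 at 4°C and centrifugation at 21,000xg for 90 min, supernatant protein was measured by TMTpro 16plex LC-MS/MS with channel sums equalised.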

[2] = compound: CC1=C(SC2=C1C(=N[C@H](C3=NN=C(N32)C)CC(=O)N)C4=CC=C(C=C4)Cl)C
Outline: as §1

[3] = compound: CC1=C2C(=CC=C1)N=C(N(C2=O)C3=CC=CC=C3C)CN4C=NC5=C(N=CN=C54)N
Outline: as §1

[4] = compound: Cc1sc2c(c1C)C(c1ccc(Cl)cc1)=N[C@@H](CC(=O)OC(C)(C)C)c1nnc(C)n1-2
Outline: as §1

[5] = compound: c1ccc([C@@H]2C[C@H]2NC2CCNCC2)cc1
Outline: as §1

Measured: log2 fold change

SLC25A17 (UniProt O43808)
inactive: [1] -0.014 | [2] 0.007 | [3] -0.024 | [4] -0.096 | [5] -0.163

SMIM12 (UniProt Q96EX1)
inactive: [1] -0.026 | [2] -0.006 | [3] 0.004 | [4] 0.105 | [5] 0.153

SMC6 (UniProt Q96SB8)
inactive: [1] -0.049 | [2] 0.006 | [3] 0.014 | [4] -0.036 | [5] -0.047

SPATA5L1 (UniProt Q9BVQ7)
inactive: [1] -0.019 | [2] 0.036 | [3] 0.006 | [4] -0.007 | [5] -0.039

SNCA (UniProt P37840)
inactive: [1] 0.211 | [2] 0 | [3] -0.009 | [4] 0.211 | [5] -0.077

SOX5 (UniProt P35711)
Sequence of UniProt P35711 (P35711 whole entry, looked up): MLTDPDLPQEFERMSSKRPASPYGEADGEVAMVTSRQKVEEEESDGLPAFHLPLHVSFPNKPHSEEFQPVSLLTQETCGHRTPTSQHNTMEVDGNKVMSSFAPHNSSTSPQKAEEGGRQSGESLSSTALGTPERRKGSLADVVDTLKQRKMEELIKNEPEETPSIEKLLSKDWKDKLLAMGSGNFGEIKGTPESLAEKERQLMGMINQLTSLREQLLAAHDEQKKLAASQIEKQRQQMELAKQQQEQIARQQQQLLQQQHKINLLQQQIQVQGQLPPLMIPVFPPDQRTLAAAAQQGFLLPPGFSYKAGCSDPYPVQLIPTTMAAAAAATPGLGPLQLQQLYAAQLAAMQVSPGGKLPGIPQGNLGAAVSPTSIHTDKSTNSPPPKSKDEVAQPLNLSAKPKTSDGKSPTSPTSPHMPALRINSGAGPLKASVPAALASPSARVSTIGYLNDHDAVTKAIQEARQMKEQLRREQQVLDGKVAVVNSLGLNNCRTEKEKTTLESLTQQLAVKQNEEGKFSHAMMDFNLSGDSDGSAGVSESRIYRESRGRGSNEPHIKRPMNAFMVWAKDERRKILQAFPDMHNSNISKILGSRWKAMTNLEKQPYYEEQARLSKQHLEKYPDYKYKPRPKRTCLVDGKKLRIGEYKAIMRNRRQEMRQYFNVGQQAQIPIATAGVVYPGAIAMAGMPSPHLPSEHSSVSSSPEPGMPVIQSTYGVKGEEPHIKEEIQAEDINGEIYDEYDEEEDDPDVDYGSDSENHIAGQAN
inactive: [1] -0.092 | [2] -0.052 | [3] 0.076 | [4] -0.005 | [5] 0

STARD3 isoform 3 (UniProt Q14849)
inactive: [1] -0.015 | [2] 0.007 | [3] 0 | [4] -0.004 | [5] 0

SMC3 (UniProt Q9UQE7)
inactive: [1] -0.002 | [2] 0.011 | [3] -0.011 | [4] 0.037 | [5] 0.022

SRSF2 (UniProt Q01130)
inactive: [1] 0.023 | [2] -0.011 | [3] 0 | [4] -0.058 | [5] -0.129

SQLE (UniProt Q14534)
inactive: [1] 0.044 | [2] 0.054 | [3] -0.099 | [4] 0.012 | [5] 0.031

STK36 (UniProt Q9NRP7)
Sequence of UniProt Q9NRP7 (Q9NRP7 whole entry, looked up): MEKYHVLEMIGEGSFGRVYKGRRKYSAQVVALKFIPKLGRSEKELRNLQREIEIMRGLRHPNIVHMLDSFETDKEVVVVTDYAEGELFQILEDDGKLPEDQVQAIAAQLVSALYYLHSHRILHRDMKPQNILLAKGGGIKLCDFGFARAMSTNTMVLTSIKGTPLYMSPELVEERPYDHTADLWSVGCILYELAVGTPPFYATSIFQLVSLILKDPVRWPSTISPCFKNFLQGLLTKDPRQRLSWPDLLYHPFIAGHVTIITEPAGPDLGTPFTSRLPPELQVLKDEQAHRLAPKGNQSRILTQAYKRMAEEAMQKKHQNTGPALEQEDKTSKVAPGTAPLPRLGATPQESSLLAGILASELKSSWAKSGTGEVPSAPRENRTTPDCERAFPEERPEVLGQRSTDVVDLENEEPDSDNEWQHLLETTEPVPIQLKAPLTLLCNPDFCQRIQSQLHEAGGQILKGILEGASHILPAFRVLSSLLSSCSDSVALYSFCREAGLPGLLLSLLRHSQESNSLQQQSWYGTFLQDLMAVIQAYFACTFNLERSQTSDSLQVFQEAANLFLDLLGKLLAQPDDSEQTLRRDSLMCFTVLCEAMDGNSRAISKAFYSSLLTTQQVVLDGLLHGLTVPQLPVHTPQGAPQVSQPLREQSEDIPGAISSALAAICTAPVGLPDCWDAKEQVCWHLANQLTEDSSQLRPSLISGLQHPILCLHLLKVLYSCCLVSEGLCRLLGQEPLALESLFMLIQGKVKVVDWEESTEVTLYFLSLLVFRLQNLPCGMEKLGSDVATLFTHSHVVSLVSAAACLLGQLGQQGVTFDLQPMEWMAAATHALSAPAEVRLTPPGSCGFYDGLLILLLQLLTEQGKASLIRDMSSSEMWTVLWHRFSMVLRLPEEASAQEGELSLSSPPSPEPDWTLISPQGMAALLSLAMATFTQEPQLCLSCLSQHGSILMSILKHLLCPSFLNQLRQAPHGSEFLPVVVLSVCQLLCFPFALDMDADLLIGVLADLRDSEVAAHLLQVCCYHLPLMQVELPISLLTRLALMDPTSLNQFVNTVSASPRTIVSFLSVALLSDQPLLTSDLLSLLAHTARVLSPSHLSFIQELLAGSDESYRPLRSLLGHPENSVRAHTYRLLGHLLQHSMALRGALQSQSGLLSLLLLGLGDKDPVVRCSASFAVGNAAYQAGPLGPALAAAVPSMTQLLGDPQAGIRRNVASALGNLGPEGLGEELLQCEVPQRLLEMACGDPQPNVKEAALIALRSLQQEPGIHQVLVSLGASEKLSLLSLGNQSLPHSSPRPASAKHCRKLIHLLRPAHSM
inactive: [1] -0.014 | [2] 0.174 | [3] 0.163 | [4] -0.43 | [5] -0.42

TAOK2 (UniProt Q9UL54)
inactive: [1] -0.033 | [2] 0.118 | [3] -0.001 | [4] 0.242 | [5] -0.105

SLC11A2 isoform 3 (UniProt P49281)
Sequence of UniProt P49281 (P49281 whole entry, looked up): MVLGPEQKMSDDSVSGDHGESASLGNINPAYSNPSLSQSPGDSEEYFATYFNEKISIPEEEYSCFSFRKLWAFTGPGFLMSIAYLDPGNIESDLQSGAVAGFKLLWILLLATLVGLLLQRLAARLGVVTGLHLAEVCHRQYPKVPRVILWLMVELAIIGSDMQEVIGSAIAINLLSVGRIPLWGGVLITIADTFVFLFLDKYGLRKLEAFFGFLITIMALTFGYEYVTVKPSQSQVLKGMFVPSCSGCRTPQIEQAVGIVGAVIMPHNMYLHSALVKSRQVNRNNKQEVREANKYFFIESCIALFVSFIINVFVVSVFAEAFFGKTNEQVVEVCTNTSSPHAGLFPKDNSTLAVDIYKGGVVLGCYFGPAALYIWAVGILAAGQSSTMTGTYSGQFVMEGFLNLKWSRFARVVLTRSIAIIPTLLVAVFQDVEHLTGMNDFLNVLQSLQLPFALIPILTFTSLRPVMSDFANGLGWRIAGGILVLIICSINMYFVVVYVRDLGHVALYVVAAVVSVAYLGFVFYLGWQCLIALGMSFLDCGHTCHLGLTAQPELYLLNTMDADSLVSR
inactive: [1] -0.081 | [2] -0.017 | [3] 0.016 | [4] -0.01 | [5] 0.003

SLC7A5 (UniProt Q01650)
inactive: [1] 0.019 | [2] -0.027 | [3] 0.003 | [4] -0.061 | [5] -0.231

SH3BP2 isoform 4 (UniProt P78314)
inactive: [1] -0.05 | [2] 0.211 | [3] -0.124 | [4] 0.035 | [5] -0.021

SMAD9 (UniProt O15198)
inactive: [1] 0.102 | [2] -0.074 | [3] 0.058 | [4] -0.099 | [5] 0.042

SORBS3 (UniProt O60504)
inactive: [1] 0.047 | [2] 0.081 | [3] -0.049 | [4] 0.028 | [5] 0.022

SNW1 (UniProt Q13573)
Sequence of UniProt Q13573 (Q13573 whole entry, looked up): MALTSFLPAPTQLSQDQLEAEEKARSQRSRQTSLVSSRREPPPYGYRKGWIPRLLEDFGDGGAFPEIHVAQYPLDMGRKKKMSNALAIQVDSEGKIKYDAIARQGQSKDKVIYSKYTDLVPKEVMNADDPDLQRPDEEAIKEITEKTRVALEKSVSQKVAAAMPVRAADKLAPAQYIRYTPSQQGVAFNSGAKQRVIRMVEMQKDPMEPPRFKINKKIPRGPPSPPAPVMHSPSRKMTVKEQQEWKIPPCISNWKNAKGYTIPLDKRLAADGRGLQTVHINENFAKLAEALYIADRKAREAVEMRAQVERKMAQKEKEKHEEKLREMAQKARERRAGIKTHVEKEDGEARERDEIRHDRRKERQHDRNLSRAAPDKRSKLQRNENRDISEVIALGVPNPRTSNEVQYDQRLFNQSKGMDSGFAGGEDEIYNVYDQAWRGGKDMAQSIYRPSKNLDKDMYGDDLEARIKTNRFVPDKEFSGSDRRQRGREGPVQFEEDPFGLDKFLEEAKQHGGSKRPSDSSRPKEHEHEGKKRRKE
inactive: [1] 0.018 | [2] -0.002 | [3] -0.009 | [4] 0.022 | [5] 0.048

SPNS1 (UniProt Q9H2V7)
inactive: [1] 0.05 | [2] 0.017 | [3] 0.023 | [4] -0.076 | [5] -0.019

SLC19A1 (UniProt P41440)
inactive: [1] 0.017 | [2] -0.022 | [3] -0.056 | [4] -0.12 | [5] -0.176

SLC26A6 (UniProt Q9BXS9)
inactive: [1] -0.053 | [2] 0.067 | [3] 0.011 | [4] -0.556 | [5] -0.096

SH3BGRL2 (UniProt Q9UJC5)
inactive: [1] 0.048 | [2] 0.085 | [3] -0.027 | [4] -0.001 | [5] 0.083

SMAP2 (UniProt Q8WU79)
inactive: [1] 0.02 | [2] -0.002 | [3] 0.029 | [4] 0.049 | [5] 0.02

TANK (UniProt Q92844)
inactive: [1] 0.04 | [2] -0.088 | [3] -0.023 | [4] -0.079 | [5] -0.025

STK3 isoform 2 (UniProt Q13188)
Sequence of UniProt Q13188 (Q13188 whole entry, looked up): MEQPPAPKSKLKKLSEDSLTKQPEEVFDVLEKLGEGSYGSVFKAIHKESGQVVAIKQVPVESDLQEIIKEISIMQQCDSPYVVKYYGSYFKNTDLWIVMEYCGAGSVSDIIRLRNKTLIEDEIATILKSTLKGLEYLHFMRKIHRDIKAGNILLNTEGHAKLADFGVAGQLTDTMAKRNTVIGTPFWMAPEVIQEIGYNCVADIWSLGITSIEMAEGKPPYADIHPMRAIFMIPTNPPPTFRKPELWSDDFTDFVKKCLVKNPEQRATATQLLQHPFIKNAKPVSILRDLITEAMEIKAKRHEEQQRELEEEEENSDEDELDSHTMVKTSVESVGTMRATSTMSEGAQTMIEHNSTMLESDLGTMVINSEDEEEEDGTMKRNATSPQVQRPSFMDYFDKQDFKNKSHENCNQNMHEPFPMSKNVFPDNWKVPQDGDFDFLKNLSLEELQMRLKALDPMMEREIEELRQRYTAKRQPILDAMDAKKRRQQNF
inactive: [1] -0.031 | [2] -0.042 | [3] -0.108 | [4] 0.01 | [5] -0.073

TAF9 (UniProt Q16594)
inactive: [1] 0.04 | [2] -0.004 | [3] 0.05 | [4] 0.019 | [5] 0.021

SSU72 (UniProt Q9NP77)
Sequence of UniProt Q9NP77 (Q9NP77 whole entry, looked up): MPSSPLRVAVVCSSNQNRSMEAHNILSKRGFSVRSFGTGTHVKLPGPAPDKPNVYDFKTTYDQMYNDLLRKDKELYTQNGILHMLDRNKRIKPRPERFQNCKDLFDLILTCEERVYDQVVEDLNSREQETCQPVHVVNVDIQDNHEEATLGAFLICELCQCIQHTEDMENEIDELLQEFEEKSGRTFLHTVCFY
inactive: [1] 0.014 | [2] 0.017 | [3] 0.078 | [4] 0.004 | [5] -0.17

SMG6 (UniProt Q86US8)
inactive: [1] 0.097 | [2] -0.041 | [3] -0.043 | [4] 0.076 | [5] 0.073

STUB1 (UniProt Q9UNE7)
inactive: [1] -0.04 | [2] 0.036 | [3] -0.006 | [4] 0.035 | [5] 0.02

SURF2 (UniProt Q15527)
Sequence of UniProt Q15527 (Q15527 whole entry, looked up): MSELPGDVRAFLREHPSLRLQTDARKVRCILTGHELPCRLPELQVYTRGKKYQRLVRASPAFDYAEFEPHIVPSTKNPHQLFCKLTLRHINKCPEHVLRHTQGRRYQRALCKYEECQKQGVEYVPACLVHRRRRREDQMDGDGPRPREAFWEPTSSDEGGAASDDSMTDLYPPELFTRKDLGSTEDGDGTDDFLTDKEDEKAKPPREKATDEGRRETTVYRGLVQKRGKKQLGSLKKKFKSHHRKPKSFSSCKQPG
inactive: [1] -0.013 | [2] 0.054 | [3] -0.054 | [4] 0.056 | [5] -0.032

SPC25 (UniProt Q9HBM1)
inactive: [1] 0.055 | [2] 0.044 | [3] 0.029 | [4] 0.022 | [5] 0.039

SYK (UniProt P43405)
inactive: [1] -0.016 | [2] 0.06 | [3] 0.135 | [4] 0.008 | [5] -0.052

SFR1 isoform 2 (UniProt Q86XK3)
inactive: [1] -0.035 | [2] -0.005 | [3] -0.01 | [4] 0 | [5] 0.072

SUZ12 (UniProt Q15022)
inactive: [1] -0.011 | [2] 0.042 | [3] -0.008 | [4] -0.047 | [5] -0.039

SPR (UniProt P35270)
inactive: [1] 0.113 | [2] -0.031 | [3] -0.027 | [4] -0.034 | [5] -0.067

SPATA5 (UniProt Q8NB90)
Sequence of UniProt Q8NB90 (Q8NB90 whole entry, looked up): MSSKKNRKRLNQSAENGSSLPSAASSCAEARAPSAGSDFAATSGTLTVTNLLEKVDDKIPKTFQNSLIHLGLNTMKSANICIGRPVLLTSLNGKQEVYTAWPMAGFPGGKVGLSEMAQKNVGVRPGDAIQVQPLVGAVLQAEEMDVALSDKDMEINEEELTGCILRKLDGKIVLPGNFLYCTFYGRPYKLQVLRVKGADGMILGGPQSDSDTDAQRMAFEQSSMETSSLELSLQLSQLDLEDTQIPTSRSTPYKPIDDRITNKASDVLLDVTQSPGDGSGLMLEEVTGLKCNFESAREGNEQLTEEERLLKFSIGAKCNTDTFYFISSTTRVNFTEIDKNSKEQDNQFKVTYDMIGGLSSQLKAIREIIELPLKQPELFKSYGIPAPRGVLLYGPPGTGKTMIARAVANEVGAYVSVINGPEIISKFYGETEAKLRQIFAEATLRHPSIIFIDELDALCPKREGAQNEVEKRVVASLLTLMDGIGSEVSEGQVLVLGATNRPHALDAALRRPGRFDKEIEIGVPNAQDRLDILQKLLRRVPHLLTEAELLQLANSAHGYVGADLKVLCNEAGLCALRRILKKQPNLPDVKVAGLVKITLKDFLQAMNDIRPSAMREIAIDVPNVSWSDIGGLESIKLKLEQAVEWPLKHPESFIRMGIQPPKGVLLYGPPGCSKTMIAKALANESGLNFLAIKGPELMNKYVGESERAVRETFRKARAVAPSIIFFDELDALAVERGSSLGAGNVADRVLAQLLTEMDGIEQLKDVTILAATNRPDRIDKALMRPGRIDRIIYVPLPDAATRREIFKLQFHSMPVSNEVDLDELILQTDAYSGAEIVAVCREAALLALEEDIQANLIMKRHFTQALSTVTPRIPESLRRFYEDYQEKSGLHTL
inactive: [1] -0.024 | [2] -0.005 | [3] 0.026 | [4] 0.008 | [5] 0.02

SLC25A32 (UniProt Q9H2D1)
inactive: [1] 0.032 | [2] 0.014 | [3] 0.016 | [4] -0.053 | [5] -0.06

Source: the supplement of paper PMC10849652
